One assay addresses ADIPOR1. The assay is described as follows: pooled miR-30 sensor sort-seq; sequence = guide strand. The following applies: shRNA.
TTGCTCTTCTTCAGCTTTGGGT registered a sensor-assay potency score (higher = more potent) of -0.543. Sequence TAGCAGATAGTCGTTGTCCTTT came in with a sensor-assay potency score (higher = more potent) of -0.519.

Take TAGACGGTGTGAAAGAGCCAGG: the sensor-assay potency score (higher = more potent) is -1. The same measure, in the same setting: the value for ATGAAGTACATATTTGGTCTGA was -0.176; that for TAGTCGTTGTCCTTTAGCCAGT was -0.984; that for TGAATGACAATAGACGGTGTGA was 0.0155. The same measure, in the same setting: with AAACTCTTCCATCTTCTCCATG the figure was -1.3. The sequence ATAATTAGAAGAGCAATCCCTG showed a sensor-assay potency score (higher = more potent) of -1.25. In the case of TAATTAGAAGAGCAATCCCTGA, the sensor-assay potency score (higher = more potent) is -1.23. With TAGAAGGAATAATAGAGCCAGG, the sensor-assay potency score (higher = more potent) is -1.35.

TCTCTGAATGACAATAGACGGT came in with a sensor-assay potency score (higher = more potent) of -0.907. TTATTTTTAAAAGCACTTGGGA gave a sensor-assay potency score (higher = more potent) of -0.469.

The next assay has as its target ADORA2B. Described as above. The following applies: shRNA.
For the sequence TTTTCCACCATAAACAAGGCAG, the sensor-assay potency score (higher = more potent) was -0.459. Turning to TAATCCACACAGTAAAAGCAGC, the sensor-assay potency score (higher = more potent) was -1.13. TAGCGGAAGTCTCGGTTCCGGT: the sensor-assay potency score (higher = more potent) is -1.62. Still for that read-out and setting: with TAGAAGTCAGTGCAGAAGCCCA the figure was -0.856.

As to TTCACAATGAAAACCAGCCGTG, the sensor-assay potency score (higher = more potent) is -0.942. ATTTTGTGAAAAGTGTAGCGGA yielded a sensor-assay potency score (higher = more potent) of -0.0457. On the same count and under the same terms, the value for TTTATTTTTCCATTGCCTCTAA was 0.2; that for TTTGTCAATCCTTGGAGCCTAC was -0.74. In turn, TCCCACTCTTGACATCTGCTTG returned a sensor-assay potency score (higher = more potent) of -0.99. In the case of AAGTGTAGCGGAAGTCTCGGTT, the sensor-assay potency score (higher = more potent) is -0.00274. Sequence TATATTTGTCAATCCTTGGAGC displayed a sensor-assay potency score (higher = more potent) of -0.159.

These data come from the OligoGym collection.
Further: reference of the scale not given here.
